# Compound activity: PubChem, National Center for Advancing Translational Sciences (NCATS)
# BLM inh: inhibitors of human Bloom syndrome helicase BLM; actives 0.2% (n = 350,000); AID 2528; Potency, µM (titrated, usually from 56.1 µM), actives largely listed as inhibitors; recombinant BLM DNA unwinding, fluorescence dequenching; note: nearly all actives have a fitted effect of over 35% in size
# JMJD2E inh: JMJD2E (human) inhibition | B2RXH2 | JMJD2E catalytic domain, FDH-coupled NADH fluorescence (FDH is formaldehyde dehydrogenase) | Potency, µM (top dose mostly 57.1 µM), most hits filed as inhibitors | actives 1.6% (n = 230,000) | AID 2147; active = well fitted inhibition curve with a large enough effect, not every such curve was filed as active; inconclusive = small, poorly fitted or top-dose-only effect, or another doubt; inactive = no such curve, though single readings can be large or run the other way; note: nearly all actives have a fitted effect of over 50% in size
# APEX1 inh: inhibitors of human APE1 endonuclease | recombinant APE1, TAMRA/BHQ-2 abasic DNA cleavage fluorescence | Potency, µM (highest dose often 65.8 µM), hits mostly inhibitors | actives 0.35% (n = 350,000) | AID 2517; note: nearly all actives have a fitted effect of over 55% in size
#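 Enzyme (0.75 nM final) and test compound are incubated 15 min at room temperature before adding 50 nM quenched THF abasic-site duplex. Cleavage dequenches TAMRA, followed at 525/598 nm over three reads one minute apart.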
# RECQ1 inh: inhibitors of human RECQ1 DNA helicase; actives 0.54% (n = 240,000); P46063; RECQ1 DNA unwinding, red fluorescence kinetic read; Potency, µM (series often up to 57.3 µM), usual class: inhibitors; note: nearly all actives have a fitted effect of over 30% in size
# Target sequence (P46063 whole entry, looked up): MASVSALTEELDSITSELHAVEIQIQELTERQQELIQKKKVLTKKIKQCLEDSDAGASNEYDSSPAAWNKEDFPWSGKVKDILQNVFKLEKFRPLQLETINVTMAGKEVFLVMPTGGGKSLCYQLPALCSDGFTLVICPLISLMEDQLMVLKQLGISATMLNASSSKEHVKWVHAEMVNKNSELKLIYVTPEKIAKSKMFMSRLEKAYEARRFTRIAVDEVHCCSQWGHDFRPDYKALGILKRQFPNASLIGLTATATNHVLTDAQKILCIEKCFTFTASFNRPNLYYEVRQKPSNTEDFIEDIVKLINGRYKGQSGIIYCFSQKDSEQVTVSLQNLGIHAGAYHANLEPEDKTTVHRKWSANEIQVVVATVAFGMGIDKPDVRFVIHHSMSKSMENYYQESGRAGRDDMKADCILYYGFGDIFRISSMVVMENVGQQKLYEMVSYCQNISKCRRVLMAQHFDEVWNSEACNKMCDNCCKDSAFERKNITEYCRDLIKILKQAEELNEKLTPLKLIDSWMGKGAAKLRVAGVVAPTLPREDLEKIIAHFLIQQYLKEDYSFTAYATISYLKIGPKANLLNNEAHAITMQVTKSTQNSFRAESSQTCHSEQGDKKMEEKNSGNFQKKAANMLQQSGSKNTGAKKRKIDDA
#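 50 nM RECQ1T1 preincubated 15 min with compound in Tris pH 8.0 buffer with MgCl2, DTT, Tween-20 and 2.5 ug/ml poly(dI-dC); started with 200 nM TAMRA/BHQ-2 forked duplex and 2 mM ATP. Unwinding read as fluorescence (525/598 nm), two reads 2 h apart.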
# L3MBTL1 inh: blocks human L3MBTL1; AID 485360; Potency, µM (top dose mostly 57.1 µM), actives largely listed as inhibitors; AlphaScreen L3MBTL1–H3K9me1 peptide binding; actives 0.66% (n = 230,000); Q9Y468; note: nearly all actives have a fitted effect of over 60% in size
#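 Read-out is AlphaScreen signal from streptavidin donor and nickel chelate acceptor beads (10 ug/mL final each) bridging L3MBTL1 (50 nM) and biotinylated K9-monomethylated H3(1-15) peptide (75 nM), after 30 min compound exposure at room temperature.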
# A number is an active result; – = inactive; ? = inconclusive; · = not tested or not shown; ! = not active in a repeat; [ ] = remark or other dose. Shown is part of a subset that was picked to be rich in hits. Unless noted, calls come from the whole dose curve; as a rule, active = well fitted curve in the direction sought with a large enough effect; inconclusive = small, poorly fitted or top-dose-only effect, or another doubt; inactive = no such curve, though single readings can be large; an effect the other way counts as inactive or inconclusive.
SMILES,BLM inh,JMJD2E inh,APEX1 inh,RECQ1 inh,L3MBTL1 inh
Cc1nn(-c2ccccc2)c2c1C(c1ccc(O)c(O)c1)N1C(=N2)C(Nc2ccccc2)=Nc2ccccc21 (centres undefined),–,18µM,–,–,–
CSc1ccc(C=NNc2ccc(S(=O)(=O)Nc3ccccc3C(=O)O)cc2[N+](=O)[O-])cc1,·,·,8.4µM,·,20µM
O[C@@H]1[C@@H](O)C=C2CCN3Cc4cc5c(cc4[C@H]1C23)OCO5 (some centres undefined),·,·,–,·,–
O=C(CSc1nnc(-c2ccccc2)n1Cc1ccccc1)N1CCOCC1,–,–,–,–,–
O=c1[nH]c2ccccc2nc1/C=C/c1ccc(O)cc1,–,16µM,–,–,–
Cc1ccc(S(=O)(=O)N(CC(=O)O)Cc2ccco2)cc1,–,–,14µM,–,·
O=C(CCCN1C(=O)/C(=C/c2cccs2)SC1=S)NNC(=O)c1ccncc1,–,–,–,–,–
O=C(CSc1nc2ccc(Nc3nc(N4CCCC4)nc(N4CCCC4)n3)cc2s1)NCc1ccco1,–,20µM,–,–,·
CCOC(=O)C1CCN(C(=O)Cn2nc(C)n3nc(-c4ccc(CC)cc4)cc3c2=O)CC1,–,·,–,·,·
Cn1c(=O)c2c(SCC(=O)N3CCN(c4ccccc4)CC3)nc(C3CC3)nc2n(C)c1=O,–,–,–,18µM,–
CC(C)CCNC(=O)c1cc(-c2ccco2)nc2ccccc12,–,?,–,–,·
O=C(C1CCN(Cc2ccccc2)CC1)N1CCCC1,–,–,–,–,–
O=C(N/N=C/c1cc([N+](=O)[O-])ccc1O)c1ccncc1,–,10µM,–,–,?
O=c1cc(-c2ccc(O)cc2)oc2cc(O)cc(O)c12,–,11.2µM!,25.1µM!,–,·
O=C(CSc1n[nH]c(=O)[nH]c1=O)N/N=C/c1ccccc1O,–,14µM,–,–,–
Oc1cc(-c2ccc(N3CCCCC3)nc2)cc2cccnc12,·,·,–,·,–
Cc1cccc(C2c3[nH]c4ccccc4c3CCN2C(=O)c2nn(C)c(=O)c3ccccc23)n1 (centres undefined),–,–,–,–,–
COc1ccccc1CNc1ccc(N2CCCCC2)cc1,–,20µM,–,–,?
Cc1cccn2cc(CCNS(=O)(=O)c3cccs3)nc12,–,–,–,–,·
COc1ccc(OCC(O)CN2CCN(c3ccc(Cl)cc3)CC2)cc1 (centres undefined),–,–,–,–,·
COc1ccc(OC)c(Nc2nc(N(C)c3ccccc3)nc(N)c2[N+](=O)[O-])c1,–,·,–,·,·
COc1ccc(-c2nn(-c3ccccc3)cc2/C=N/NC(=O)c2ccc(Br)o2)cc1,–,?,–,?,35µM
CCCCN1/C(=C/c2ccc3ccccc3[n+]2CC)Sc2ccccc21,–,14µM,–,–,–
O=C(CSc1nnnn1Cc1ccccc1)c1ccccc1F,–,–,?,–,–
NC(=O)c1ccnc2c(O)cccc12,·,·,–,·,14µM
SMILES,BLM inh,JMJD2E inh,APEX1 inh,RECQ1 inh,L3MBTL1 inh
CCn1c(/C=C/c2ccc(O)cc2)nc2ccccc2c1=O,–,·,–,·,–
CC(=O)Nc1ccc(SCC(=O)N(C)CC(=O)Nc2ccccc2Cl)cc1,·,·,–,·,–
CC1O[C@@H](OC2C(COC3OC(CO)C(O)[C@H](O)C3O)OC(OC3CC[C@]4(C)C(CC[C@@]5(C)[C@@H]4CC=C4[C@@H]6CC(C)(C)CC[C@]6(CO)C(O)C[C@]45C)C3(C)C)C(O)C2O)C(O)C(O)C1O (some centres undefined),·,·,–,·,–
O=C(NN1C(=O)/C(=C/c2cc([N+](=O)[O-])ccc2O)SC1=S)c1ccccc1O,·,·,–,·,4.5µM
Cc1cccc(/C=N\NC(=O)c2ccc(Cl)cc2)c1O,–,15.8µM,–,–,–
Cc1cccc(NC2=Nc3ccccc3N3C2=Nc2c(c(C)nn2-c2ccccc2)C3c2ccc(O)c(O)c2)c1 (centres undefined),–,?,–,–,–
O=C(CSc1nc2ccccc2n1Cc1cccc(C(F)(F)F)c1)NCc1ccccc1,–,·,·,·,·
CCN1CCCc2cc(CN(CCN3CCOCC3)C(=S)Nc3ccc(OC)cc3)ccc21,–,–,6.3µM,–,·
CC(C)OCCCN1C=C2C(=O)C(C)(OC(=O)CCc3ccccc3)C(=O)C=C2C=C1c1ccc(C#N)cc1 (centres undefined),–[12.4 µM],22µM!,–[12.4 µM],–[11.5 µM],·
O=C(CNC(=O)c1ccc(Br)o1)NCc1ccc(Cl)cc1Cl,–,·,13µM,·,·
CCOC(=O)C(C(C)=O)c1c(Br)c(O)c(O)c2c(C(=O)c3ccc(C)cc3)coc12 (centres undefined),–,25.1µM,–,?,–
CC1(C)OC2OC(C(=O)N/N=C/c3cc(Br)ccc3O)C3OC(C)(C)OC3C2O1 (centres undefined),–,28µM,–,–,–
COc1cc(O)c(/C=N/NC(=O)c2ccncc2)c(OC)c1[N+](=O)[O-],–,22µM,–,–,·
Cc1cccc(NC(=O)c2ccc(OCc3c(C)noc3C)cc2)c1,·,·,–,·,–
Nc1ccccc1NC1CCCCC1,–,14µM,–,–,·
Cc1cc(C(F)F)n2nc(C(=O)Nc3cc(Cl)ccc3C)nc2n1,–,·,·,·,·
Cc1nc2sc3c(c2c(=O)[nH]1)CCC3,–,–,–,–,·
CCOC(=O)c1c(C)[nH]c(C(=O)C(C)OC(=O)c2ccc(NC(=O)CC#N)cc2)c1C (centres undefined),·,·,–,·,–
COc1cccc(Nc2ccc(N3CCCCC3)cc2)c1OC,·,·,–,·,35µM
CN(C)c1ccc(-c2cc(O)c3ncccc3c2)cc1,·,·,–,·,–
O=C(COc1ccc2ccccc2c1Br)NC(=S)Nc1cccc(CO)c1,–,–,–,–,–
CCn1c(/C=C/c2ccc(O)c(O)c2)nc2ccccc2c1=O,–,·,–,·,20µM
COC1=C(N)C(=O)c2nc(-c3nc(C(=O)O)c(C)c(-c4ccc(OC)c(OC)c4O)c3N)ccc2C1=O,3.5µM,–,–,–,20µM
CCc1nn2c(=O)cc(COc3ccc(/C=C4\C(=N)N5N=C(C)SC5=NC4=O)cc3)nc2s1,13µM,?,?,?,·
C=CCNC(=O)c1cc([N+](=O)[O-])cc2c(=O)[nH]c(Nc3ccc(Cl)c(Cl)c3)nc12,–,–,7.9µM,7.1µM,·
SMILES,BLM inh,JMJD2E inh,APEX1 inh,RECQ1 inh,L3MBTL1 inh
COc1cccc(/C=N/NC(=O)C(=O)NCc2cccnc2)c1OC,–,–,–,–,–
c1ccc(-c2ccc(-c3[nH]ncc3CN3CCC(N4CCSCC4)CC3)cc2)cc1,–,–,–,–,–
CCOC(=O)c1c(C)n(-c2ccc(C)cc2)c2c(C(C(C)=O)C(=O)O)c(Br)c(O)c(O)c12 (centres undefined),–,?,–,–,·
O=C(NC1CC1)c1cccc(Oc2ccccc2)c1,–,·,–,·,–
Cc1cccc2cc(C(c3nnnn3C(C)(C)C)N(Cc3ccco3)CC3CCCO3)c(=O)[nH]c12 (centres undefined),–,–,28µM,–,?
S=c1[nH]nc(-c2ccccn2)n1/N=C/c1ccc(Cl)c(Cl)c1,–,–,–,–,?
